Assay [1] has as its target Aldehyde dehydrogenase, mitochondrial (Homo sapiens) (UniProt P05091). As to the kind of experiment: qHTS for Inhibitors of the Aldehyde Dehydrogenase Family (ALDH2) Primary screen (AID 2061308). Also: nearly all actives have a fitted effect of over 55% in size.
Assay [2] has as its target Retinaldehyde dehydrogenase 3 (Homo sapiens) (UniProt P47895). The assay can be described thus: qHTS for Inhibitors of the Aldehyde Dehydrogenase Family (ALDH1A3) Primary screen (AID 2061315).

Data on 39 compounds can be found in PubChem BioAssay (NCATS).

Records with an inconclusive call do not appear. A call without a number means that no potency is given here. Calls of active or inactive are those of the source. Calls follow the shape of the dose curve; as a rule, active = well fitted curve in the direction sought with a large enough effect; inconclusive = small, poorly fitted or top-dose-only effect, or another doubt; inactive = no such curve, though single readings can be large; an effect the other way counts as inactive or inconclusive.

`CN1CCOc2cc(S(=O)(=O)N3CCN(S(=O)(=O)c4c(F)cccc4F)CC3)cnc21`: the Potency result in assay [1] and in assay [2] was “inactive” in each case.

`c1ccc(OCc2nnc3ccc(-c4ccccc4)nn23)cc1`: the Potency entry in assay [1] and in assay [2] was “inactive” in each case.

On to `Cc1cc(C)nc(NC(=S)N2CCN(c3ccc4ccccc4n3)CC2)c1`, for which the Potency entry in assay [1] and in assay [2] was “inactive” each time.

`Cc1cc(NS(=O)(=O)c2ccc3c(c2)CCC(=O)N3)ccc1F`: the Potency entry in assay [1] and in assay [2] was “inactive” in each case.

Regarding `Cc1nc(NCc2ccccc2)c2nc(-c3ccccc3)n(C3CCN(Cc4ccccc4)C3)c2n1` (stereo not drawn), the Potency result in assay [1] and in assay [2] was “inactive” throughout.

For the compound `CC(=O)NC(c1ccco1)c1cc(F)c2cccnc2c1O` (stereo not drawn), the Potency result in assay [1] and in assay [2] was “inactive” each time.

As to `CCC(C)N(C)C(=O)Cn1nc(-c2ccc(C)cc2)ccc1=O` (stereo not drawn), the Potency entry in assay [1] and in assay [2] was “inactive” each time.

With `Cc1cc(C)n2ncc(C(=O)Nc3ccc(C(F)(F)F)cc3)c2n1`, the Potency result in assay [1] and in assay [2] was “inactive” each time.

As for `COC(=O)N[C@H](C(=O)N1[C@@H]2CC[C@@H](C2)[C@H]1c1nc2ccc(-c3ccc4c(c3)C(F)(F)c3cc(-c5cnc([C@@H]6CCC7(CC7)N6C(=O)[C@@H](NC(=O)OC)C(C)C)[nH]5)ccc3-4)cc2[nH]1)C(C)C`, the Potency entry in assay [1] and in assay [2] was “inactive” in each case.

With `FC(F)(F)c1cccc(N2CCN(C(=S)Nc3ccncc3)CC2)c1`, the Potency entry in assay [1] and in assay [2] was “inactive” in each case.

With `O=C(CSc1nnc(-c2cccc(S(=O)(=O)N3CCCC3)c2)n1-c1ccccc1)Nc1ccc(Cl)cc1`, the Potency entry in assay [1] and in assay [2] was “inactive” throughout.

For the compound `Cc1cc(C)nc(NC(=S)N2CCN(c3noc4ccccc34)CC2)c1`, the Potency result in assay [1] and in assay [2] was “inactive” each time.

For the compound `COc1cc(Nc2nc(-c3ccncc3)nc3ccccc23)ccc1NS(C)(=O)=O`, the Potency entry in assay [1] and in assay [2] was “inactive” each time.

`Cc1ccc(-c2ccc(=O)n(CC(=O)N(C3CCCCC3)C3CC3)n2)cc1`: the Potency entry in assay [1] and in assay [2] was “inactive” each time.

Take `O=c1cc(CN2CCCN(c3ccc(C(F)(F)F)cn3)CC2)nc2ccccn12`: the Potency entry in assay [1] and in assay [2] was “inactive” each time.

On to `CCOC(=O)c1ccoc1-c1ccc2ncnc(NCCc3cnc[nH]3)c2c1`, for which the Potency entry in assay [1] and in assay [2] was “inactive” throughout.

Turning to `N/C(=N\c1nnc(-c2ccncc2)s1)Nc1ccc(Cl)c(Cl)c1`, the Potency result in assay [1] and in assay [2] was “inactive” in each case.

`O=[S+]([O-])(c1c(F)cccc1F)N1CCN([S+](=O)([O-])c2c(F)c(F)c(F)c(F)c2F)CC1`: the Potency result in assay [1] and in assay [2] was “inactive” in each case.

With `CC(=O)c1ccc(NC(=O)Nc2nnc(-c3ccncc3)s2)cc1`, the Potency entry in assay [1] and in assay [2] was “inactive” throughout.

Take `Cc1cccc(CNc2nc(-c3ccccc3C(C)C)ncc2C)c1`: the Potency entry in assay [1] and in assay [2] was “inactive” each time.

Turning to `Cc1cnc(NC(=O)c2ccc(-c3cccc([N+](=O)[O-])c3)o2)s1`, the Potency result in assay [1] and in assay [2] was “inactive” in each case.

For `CN(CC(F)(F)F)c1nc(NCc2ccc(-c3cccnc3)cc2)c2ccccc2n1`, the Potency entry in assay [1] and in assay [2] was “inactive” in each case.

Regarding `CCCn1c(C)nc2c(NCCOC)nc(C)nc21`, the Potency result in assay [1] and in assay [2] was “inactive” in each case.

Take `Cc1cc(-c2nnc3n2CCCCC3)c(C)n1-c1ccc(C#N)cc1`: the Potency result in assay [1] and in assay [2] was “inactive” each time.

Consider `COc1ccc(Oc2c(Cl)cnn(-c3cc(C)cc(C)c3)c2=O)cc1`, for which the Potency entry in assay [1] and in assay [2] was “inactive” each time.

On to `CCCn1c(C)nc2c(NCCCN(C)C)nc(C)nc21`, for which the Potency result in assay [1] and in assay [2] was “inactive” each time.

Consider `CC1=C(C(=O)c2ccccc2)C(c2ccccc2Cl)N=C(Nc2nc3ccccc3o2)N1` (stereo not drawn), for which the Potency entry in assay [1] and in assay [2] was “inactive” in each case.

As to `CCN(CCc1cn(C)cn1)c1ncnc2ccc(-c3ccc4c(c3)OCO4)cc12`, the Potency entry in assay [1] and in assay [2] was “inactive” each time.

Consider `C=C1C(O)C(O)C2(CC3C(C)=CCC4C(C)(CO)CCCC34C)OC2C1O` (stereo not drawn), for which the Potency result in assay [1] and in assay [2] was “inactive” in each case.

As for `N#Cc1ccc(C[C@@H](NS(=O)(=O)c2ccc(C(=O)O)cc2)C(=O)O)cc1`, the Potency result in assay [1] and in assay [2] was “inactive” in each case.

As to `CN(C)c1cccc(-c2cc(N3CCC(C(N)=O)CC3)ncn2)c1`, the Potency entry in assay [1] and in assay [2] was “inactive” in each case.

For the compound `Cc1csc(CNc2ncnc3ccc(-c4ccc5c(c4)OCO5)cc23)c1`, the Potency result in assay [1] and in assay [2] was “inactive” each time.

Regarding `O=C(Nc1ccc([S+](=O)([O-])Nc2nccs2)cc1)c1ccn[nH]1`, the Potency entry in assay [1] and in assay [2] was “inactive” in each case.

Turning to `CN1CCN(c2cccc(Nc3nn4c(=O)c5ccccc5nc4s3)c2)CC1`, the Potency entry in assay [1] and in assay [2] was “inactive” in each case.

For `CC(=O)c1ccccc1-c1ncc(C)c(NCC2CCN(c3cccnc3)CC2)n1`, the Potency result in assay [1] and in assay [2] was “inactive” each time.

With `Nc1ccc(-c2nnc(NC(=O)Nc3ccc(Cl)c(Cl)c3)s2)cc1`, the Potency result in assay [1] and in assay [2] was “inactive” in each case.

Turning to `O=C1CCCC2=C1C1(CCCC1)N=C(Nc1nc3cc(-c4ccccc4)ccc3o1)N2`, the Potency entry in assay [1] and in assay [2] was “inactive” each time.

Consider `O=C(Cc1ccccc1)Nc1sc2c(c1C(=O)Nc1ccc(Cl)cc1)CCOC2`, for which the Potency entry in assay [1] and in assay [2] was “inactive” in each case.

In the case of `CC(=O)O[C@@H]1CC(C)=C2[C@H]1[C@H](C)CC[C@H]2/C=C(\C)C(=O)O`, the Potency entry in assay [1] and in assay [2] was “inactive” each time.
